For the first assay, the target named is Serine/threonine-protein kinase PAK 1 (Homo sapiens) (UniProt Q13153). The conditions noted are these: at 1 µM.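 Note: reported values are mean percent inhibition of PAK1 activity.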
Serine/threonine-protein kinase PAK 2 (Homo sapiens), sequence (Q13177 whole entry): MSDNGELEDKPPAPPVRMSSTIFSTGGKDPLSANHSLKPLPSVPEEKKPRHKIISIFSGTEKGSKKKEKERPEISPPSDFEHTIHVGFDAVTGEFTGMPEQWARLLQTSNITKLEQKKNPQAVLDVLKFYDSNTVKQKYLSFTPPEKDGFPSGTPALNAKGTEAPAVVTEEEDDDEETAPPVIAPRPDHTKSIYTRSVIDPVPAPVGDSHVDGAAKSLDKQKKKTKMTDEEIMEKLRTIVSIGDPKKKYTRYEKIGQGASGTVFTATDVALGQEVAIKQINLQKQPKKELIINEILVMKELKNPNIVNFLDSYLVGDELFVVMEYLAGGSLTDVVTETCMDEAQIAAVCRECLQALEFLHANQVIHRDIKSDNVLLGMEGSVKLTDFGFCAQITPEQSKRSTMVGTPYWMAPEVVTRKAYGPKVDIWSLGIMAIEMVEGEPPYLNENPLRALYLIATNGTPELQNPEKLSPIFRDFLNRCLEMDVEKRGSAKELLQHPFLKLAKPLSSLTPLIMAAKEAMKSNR
Serine/threonine-protein kinase PAK 1 (Homo sapiens), sequence (Q13153 whole entry): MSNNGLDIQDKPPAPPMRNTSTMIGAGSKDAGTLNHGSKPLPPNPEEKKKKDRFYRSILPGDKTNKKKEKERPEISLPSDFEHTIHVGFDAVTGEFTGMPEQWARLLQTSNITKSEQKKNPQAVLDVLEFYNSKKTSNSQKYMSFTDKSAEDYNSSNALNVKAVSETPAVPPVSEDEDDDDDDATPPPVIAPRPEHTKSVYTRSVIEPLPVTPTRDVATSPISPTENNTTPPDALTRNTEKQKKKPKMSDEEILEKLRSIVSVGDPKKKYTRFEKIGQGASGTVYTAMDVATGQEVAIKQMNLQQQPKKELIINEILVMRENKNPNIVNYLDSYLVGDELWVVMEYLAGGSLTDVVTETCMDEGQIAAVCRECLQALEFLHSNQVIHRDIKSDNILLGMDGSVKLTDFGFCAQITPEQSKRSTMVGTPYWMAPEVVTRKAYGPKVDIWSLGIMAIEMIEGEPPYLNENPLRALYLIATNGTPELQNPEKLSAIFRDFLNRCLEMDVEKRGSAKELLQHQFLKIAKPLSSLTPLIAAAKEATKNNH
The term inhibition denotes the drop in the measured response relative to a control, in per cent. On to `Fc1ccc(-c2c(-c3ccncc3)nc3n2CCS3)cc1`, for which the inhibition was -0.03%. For the compound `Fc1ccc(-c2ncn(C3CCNCC3)c2-c2ccnc(Oc3ccc4c(c3)OCO4)n2)cc1`, the inhibition stood at 8.06%. The same measure, in the same setting: under `Nc1nccc(-c2c(-c3ccc(F)cc3)ncn2C2CCC(O)CC2)n1` (configuration not stated) stands -3.74%; under `c1ccc(-c2n[nH]cc2-c2ccnc(-c3ccc(OCCN4CCOCC4)cc3)c2)nc1`, 5.57%. For `COc1cccc(/C=N/Nc2ncnc3c2cnn3-c2cccc(OC)c2)c1`, the inhibition worked out at 6.13%.

Consider `CCS(=O)(=O)c1ccc(OC)c(Nc2ncc(-c3cccc(-c4ccccc4F)c3)o2)c1`, for which the inhibition is -0.96%.

As for `Fc1ccc(-c2ncn(C3CCNCC3)c2-c2ccnc(Oc3ccc(Oc4ccccc4)cc3)n2)cc1`, the inhibition turned out to be 8.97%. As to `NCc1ccc(-n2c(-c3nonc3N)nc3cnccc32)cc1`, the inhibition stood at 11.4%. Take `CCc1nccc2c1nc(-c1nonc1N)n2CC`: the inhibition came out at 3.71%. The same measure, in the same setting: for `COc1cc2ncn(-c3cc(OCCc4ccccc4)c(C(N)=O)s3)c2cc1OC` the value was 5.32%. `FC(F)(F)c1cccc(Nc2nccc(-c3cnn4nc(-c5ccccc5)ccc34)n2)c1`: the inhibition amounted to 3.48%.

For the compound `COC(=O)Nc1nc2ccc(Sc3ccc(NC(=O)Nc4cc(C(F)(F)F)ccc4F)cc3)cc2[nH]1`, the inhibition was -1.32%. As for `COc1ccc(C2=C(N3CCc4ccccc43)C(=O)NC2=O)cc1`, the inhibition is 7.47%.

Turning to `CN1CCN(CCCNc2nc3ccc(Oc4ccc(NC(=O)Nc5cc(C(F)(F)F)ccc5F)cc4)cc3[nH]2)CC1`, the inhibition is 2.58%. Take `CCC(=O)Nc1ccc(C)c(-c2ccc(C(=O)NCC3CC3)cc2)c1`: the inhibition is 9.02%. `CN(c1ccc(NC(=O)Nc2c(Cl)cccc2Cl)cc1)c1ccnc(Nc2cccc(CS(C)(=O)=O)c2)n1`: the inhibition was 2.17%.

With `NS(=O)(=O)c1ccc(N/N=C2\C(=O)Nc3ccc(C(=O)NCCCn4ccnc4)cc32)cc1`, the inhibition was determined as 11.5%.

`Cc1ccc(NC(=O)c2ccoc2)cc1-c1ccc(C(=O)NCC2CC2)cc1`: the inhibition turned out to be 4.54%.

A further assay has as its target Serine/threonine-protein kinase PAK 2 (Homo sapiens) (UniProt Q13177). The settings on record: at 0.1 µM.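 Note: values are mean percent inhibition of PAK2.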
Consider `O=C(Nc1n[nH]c2nc(-c3ccc(O)cc3)c(Br)cc12)C1CC1`, for which the inhibition worked out at 2.36%.

On to `Fc1ccc(-c2ncn(CCCN3CCOCC3)c2-c2ccncc2)cc1`, for which the inhibition was -0.59%. On to `COc1ccc2cc(-c3c(-c4ccncc4)nc(-c4ccc([S+](C)[O-])cc4C)n3C)ccc2c1` (configuration not stated), for which the inhibition is -1.29%. Still for that read-out and setting: under `c1ccc(Oc2ccc(Nc3ncc(-c4ccccc4)o3)cc2)cc1` stands 0.5%; under `C[C@@H](Oc1cc(-n2cnc3ccc(OC4CCN(C)CC4)cc32)sc1C(N)=O)c1ccccc1Cl`, 1.74%; under `NC(=O)c1cc(-c2ccncc2)cc(-c2ccccc2)c1N`, 2.07%. In the case of `O=C(NCC1CC1)c1ccc(-c2cccc(C(=O)NC3CC3)c2)cc1`, the inhibition is 2.76%. On to `O=C1Nc2ccccc2/C1=C/Nc1ccc(-n2cncn2)cc1`, for which the inhibition was 1.82%. As to `CN(C)c1ccc2c(c1)/C(=C/Nc1ccc(S(N)(=O)=O)cc1)C(=O)N2`, the inhibition is -0.61%.

Regarding `C[C@@H](Oc1cc(-n2cnc3ccc(OCC4CCN(C)CC4)cc32)sc1C(N)=O)c1ccccc1Cl`, the inhibition came to 3.01%. The same measure, in the same setting: under `CN(C)CCCNc1nccc(-c2c(-c3ccc(F)cc3)nn3cc(C(F)(F)F)ccc23)n1` stands 1.45%.

In the case of `COc1ccc2ncn(-c3cc(O[C@H](C)c4ccccc4Cl)c(C(N)=O)s3)c2c1`, the inhibition is 1.84%.

On to `CN(C)CCOc1ccc(-c2cc(-c3ccc4c(c3)CCC4=NO)c(-c3ccncc3)o2)cc1`, for which the inhibition was -1.68%. Take `Cc1nnc(-c2ccc(C)c(-c3ccc(C(=O)NCc4ccc(Cl)cc4)cc3)c2)o1`: the inhibition turned out to be 1.55%. Take `O=C(Nc1n[nH]c2nc(-c3ccco3)ccc12)C1CC1`: the inhibition was determined as 0.42%.

In the case of `CCc1ccc(Oc2nccc(-c3c(-c4ccc(F)cc4)ncn3C3CCNCC3)n2)cc1`, the inhibition stood at 1.26%. As for `Fc1ccc(-c2c(-c3ccncc3)nc3n2CCS3)cc1`, the inhibition was -0.52%. Same read-out and setting: for `Fc1ccc(-c2ncn(C3CCNCC3)c2-c2ccnc(Oc3ccc4c(c3)OCO4)n2)cc1` the value was 2.45%. Same read-out and setting: under `Nc1nccc(-c2c(-c3ccc(F)cc3)ncn2C2CCC(O)CC2)n1` (configuration not stated) stands -0.84%. On to `c1ccc(-c2n[nH]cc2-c2ccnc(-c3ccc(OCCN4CCOCC4)cc3)c2)nc1`, for which the inhibition was determined as 1.69%. For the compound `COc1cccc(/C=N/Nc2ncnc3c2cnn3-c2cccc(OC)c2)c1`, the inhibition was 1.74%. `CCS(=O)(=O)c1ccc(OC)c(Nc2ncc(-c3cccc(-c4ccccc4F)c3)o2)c1`: the inhibition was -1%.

With `Fc1ccc(-c2ncn(C3CCNCC3)c2-c2ccnc(Oc3ccc(Oc4ccccc4)cc3)n2)cc1`, the inhibition came to 2.19%. For `NCc1ccc(-n2c(-c3nonc3N)nc3cnccc32)cc1`, the inhibition is 3.24%.

For `CCc1nccc2c1nc(-c1nonc1N)n2CC`, the inhibition is 0.74%.

`COc1cc2ncn(-c3cc(OCCc4ccccc4)c(C(N)=O)s3)c2cc1OC`: the inhibition is 0.32%.

As to `FC(F)(F)c1cccc(Nc2nccc(-c3cnn4nc(-c5ccccc5)ccc34)n2)c1`, the inhibition came out at 0.33%.

Regarding `COC(=O)Nc1nc2ccc(Sc3ccc(NC(=O)Nc4cc(C(F)(F)F)ccc4F)cc3)cc2[nH]1`, the inhibition is 10.8%.

For `COc1ccc(C2=C(N3CCc4ccccc43)C(=O)NC2=O)cc1`, the inhibition turned out to be 1.61%.

For the compound `CN1CCN(CCCNc2nc3ccc(Oc4ccc(NC(=O)Nc5cc(C(F)(F)F)ccc5F)cc4)cc3[nH]2)CC1`, the inhibition turned out to be 1.22%.

Regarding `CCC(=O)Nc1ccc(C)c(-c2ccc(C(=O)NCC3CC3)cc2)c1`, the inhibition was determined as 0.42%. Take `CN(c1ccc(NC(=O)Nc2c(Cl)cccc2Cl)cc1)c1ccnc(Nc2cccc(CS(C)(=O)=O)c2)n1`: the inhibition is 1.79%. `NS(=O)(=O)c1ccc(N/N=C2\C(=O)Nc3ccc(C(=O)NCCCn4ccnc4)cc32)cc1`: the inhibition is 0.82%.

Consider `Cc1ccc(NC(=O)c2ccoc2)cc1-c1ccc(C(=O)NCC2CC2)cc1`, for which the inhibition was found to be 0.23%.

The record behind these values is ChEMBL document CHEMBL1961873, “Compounds: GSK PKIS; Assays: Nanosyn kinase panel” (2012).
